According to PubChem BioAssay (Tox21):
A number with no mark means an inactive call. Records with an inconclusive call do not appear. Where a call stands in place of a potency, no number is given. Active and inactive are the calls of the source. Unless noted, the call rests on the fitted dose curve; in most records, active means well fitted curve in the direction sought with a large enough effect in the repeat runs; inconclusive means weak or mixed curves; inactive means no such curve, though single readings can be large; an effect the other way counts as inactive or inconclusive.

Key:
[1] = Human pregnane X receptor (PXR) small molecule agonists, qHTS cell viability counter screen (AID 1346977); further: nearly all actives have a fitted effect of over 50% in size
In short: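 In each well, the PXR reporter HepG2 line was checked for viability: CellTiter-Fluor reagent added 23hr post-dosing, fluorescence read after 1hr incubation at 37C.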

[2] = Caspase-3/7 induction in HepG2 cells by small molecules, qHTS assay (AID 1346978); further: nearly all actives have a fitted effect of over 15% in size
In short: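 Caspase-3/7 induction was measured by Caspase-Glo 3/7 luminescence (30 min, room temperature) after a 17 hr compound exposure of wild-type HepG2 cells seeded at 2,000 per well and pre-incubated 5 hr.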

[3] = Caspase-3/7 induction in CHO-K1 cells by small molecules, qHTS cell viability counter screen (AID 1346979); further: nearly all actives have a fitted effect of over 35% in size
In short: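 Following a 5hr settling period, CHO-K1 cells at 1,500 per well received DMSO-dissolved compounds. Cell viability was quantified 16hr later by CellTiter-Fluor fluorescence, measured after 1hr with reagent at 37C.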

[4] = Caspase-3/7 induction in CHO-K1 cells by small molecules, qHTS assay (AID 1346980); further: nearly all actives have a fitted effect of over 15% in size
In short: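 Luminescent Caspase-Glo 3/7 read (30min, room temperature) quantified apoptosis induction. Cells were wild-type CHO-K1, treated with compound for 17hr at 37 C and 5% CO2.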

[5] = Caspase-3/7 induction in HepG2 cells by small molecules, qHTS cell viability counter screen (AID 1346981); further: series mostly up to about 92 µM; nearly all actives have a fitted effect of over 30% in size
In short: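 Fluorescence read-out of live-cell protease activity (CellTiter-Fluor) after 1 hr with reagent. This was measured in the same wells as the caspase-3/7 luminescence, on HepG2 cells exposed to DMSO-dissolved compounds for 16 hr at 37 C.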

[6] = target: Nuclear receptor subfamily 1 group I member 2 (Homo sapiens) (UniProt O75469); test: Human pregnane X receptor (PXR) small molecule agonists, qHTS assay (AID 1346982); further: nearly all actives have a fitted effect of over 35% in size; further: potency means the concentration at half of the fitted maximal effect
In short: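 HepG2 PXR-Luc reporter line, 5% charcoal-stripped FBS; 5 hr pre-incubation, compound (DMSO) 24 hr at 37 C/5% CO2; ONE-Glo 30 min RT; luminescence read-out.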

[7] = target: Acetylcholinesterase (Homo sapiens) (UniProt P22303); test: Acetylcholinesterase (AChE) small molecule antagonists: colormetric cell-based qHTS assay (AID 1347395; calls by dose curve; further: nearly all actives have a fitted effect of over 30% in size)
In short: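 After overnight attachment at 37 C, SH-SY5Y cells get 30 min compound exposure; detection cocktail (acetylthiocholine, DTNB) then incubates 90 min at 37 C, and absorbance reflects AChE-generated thiocholine.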

[8] = target: Acetylcholinesterase (Homo sapiens) (UniProt P22303); test: Acetylcholinesterase (AChE) small molecule antagonists: enzyme-based qHTS assay (AID 1347397; calls by dose curve; further: nearly all actives have a fitted effect of over 55% in size); conditions: Potency: AChE enzyme activity inhibition
In short: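 Colorimetric DTNB readout of acetylthiocholine hydrolysis, 10 min at room temperature, after 30 min room-temperature exposure of 50 mU/mL recombinant human enzyme to compound; DMSO vehicle control.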

[9] = target: Acetylcholinesterase (Homo sapiens) (UniProt P22303); test: Acetylcholinesterase (AChE) small molecule antagonists: fluorescence cell-based qHTS assay (AID 1347398; calls by dose curve; further: nearly all actives have a fitted effect of over 50% in size); conditions: Potency: AChE activity
In short: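 Cellular AChE activity read as thiocholine from acetylthiocholine hydrolysis, detected by Thiolite Green fluorescence at 490/520 nm after 40 min at room temperature. Compounds were pre-incubated 30 min at 37 C on adherent SH-SY5Y cells.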

[10] = target: Acetylcholinesterase (Homo sapiens) (UniProt P22303); test: Acetylcholinesterase (AChE) small molecule antagonists: enzyme-based qHTS assay with human liver microsomes (AID 1347399; calls by dose curve; further: nearly all actives have a fitted effect of over 60% in size); conditions: Potency: qHTS inhibition
In short: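 Recombinant human AChE (50 mU/mL in the enzyme mix) and human liver microsomes (0.25 mg/mL final) were preincubated with compound and NADPH (0.25 mg/mL final) for 30 min at 37 C. Acetylthiocholine/DTNB was then added; thiocholine was read colorimetrically after 10 min at room temperature.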

[11] = target: Cytochrome P450 2C19 (Homo sapiens) (UniProt P33261); test: Cytochrome P450 Family 2 Subfamily C Member 19 (CYP2C19) small molecule antagonists: luciferase reporter qHTS assay (AID 1671197); further: nearly all actives have a fitted effect of over 65% in size; further: potency means the concentration at half of the fitted maximal effect
In short: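 Light output is proportional to CYP2C19 activity: proluciferin substrate is converted to luciferin, then detected by a luciferin detection reagent that also stops the 1 h, 37C NADPH-driven reaction. Ketoconazole serves as positive control.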

[12] = target: Cytochrome P450 2C9 (Homo sapiens) (UniProt P11712); test: Cytochrome P450 Family 2 Subfamily C Member 9 (CYP2C9) small molecule antagonists: luciferase reporter qHTS assay (AID 1671198); further: nearly all actives have a fitted effect of over 50% in size; further: potency means the concentration at half of the fitted maximal effect
In short: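 Enzyme-substrate mix preincubated with compound 10 min at room temperature; reaction started with NADPH regeneration solution, 1 h 37C. Luminescent luciferin product read after 20 min detection reagent.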

[13] = target: Cytochrome P450 1A2 (Homo sapiens) (UniProt P05177); test: Cytochrome P450 Family 1 Subfamily A Member 2 (CYP1A2) small molecule antagonists: luciferase reporter qHTS assay (AID 1671199); further: nearly all actives have a fitted effect of over 50% in size; further: potency means the concentration at half of the fitted maximal effect
In short: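 Luminescence readout (relative luminescence units) after luciferin detection reagent, 20 min RT. Preceded by 1 h room-temperature CYP1A2 reaction with NADPH regeneration solution following 10 min compound preincubation with enzyme and proluciferin substrate. Furafylline positive control.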

[14] = target: Voltage-gated inwardly rectifying potassium channel KCNH2 (Homo sapiens) (UniProt Q12809); test: Human Ether-a-go-go-Related Gene (hERG) channel small molecule antagonists: fluorescence cell-based qHTS assay (AID 1671200)
In short: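 In this thallium-flux screen, overnight-cultured U2OS cells bearing the channel are dye-loaded in darkness for an hour, rested 10 min at room temperature, and then monitored kinetically at 480/540 nm for two minutes post-stimulus.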

[15] = target: Cytochrome P450 3A4 (Homo sapiens) (UniProt P08684); test: Cytochrome P450 Family 3 Subfamily A Member 4 (CYP3A4) small molecule antagonists: luciferase reporter qHTS assay (AID 1671201); further: nearly all actives have a fitted effect of over 50% in size; further: potency means the concentration at half of the fitted maximal effect
In short: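 CYP3A4 activity was followed with a P450-Glo proluciferin substrate. Test compounds in DMSO were preincubated 10 min; NADPH regeneration then ran 1 h, and light output was read 20 min after detection reagent.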

[16] = target: Nuclear receptor subfamily 1 group I member 2 (Rattus norvegicus) (UniProt Q9R1A7); test: Rat pregnane X receptor (rPXR) activation by small molecules, qHTS assay (AID 1346983); conditions: rPXR luciferase reporter cells, One-Glo luminescence, 24 h; max activation: stronger effect = higher value; further: nearly all actives have a fitted effect of over 20% in size
In short: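 Luminescent readout (One-Glo luciferase, 30 min room temperature) followed 24 hr compound treatment at 37 C of rPXR cells plated 2,000 per well and preincubated 5hr; qHTS format with compounds delivered in DMSO.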

[17] = target: Nuclear receptor subfamily 1 group I member 2 (Homo sapiens) (UniProt O75469); test: CYP3A4 induction through human pregnane X receptor (PXR) by small molecules, qHTS assay (AID 1346984); further: nearly all actives have a fitted effect of over 40% in size
In short: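 HepG2-derived DPX-2 line carrying PXR plus a CYP3A4-promoter luciferase reporter; cells plated 5 hr, compound-exposed 24 hr at 37C. CYP3A4 activity probed with 3uM (final) Luciferin-IPA for 3hr, then luciferase read after One-Glo.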

[18] = target: Nuclear receptor subfamily 1 group I member 2 (Homo sapiens) (UniProt O75469); test: Human pregnane X receptor (PXR) activation by small molecules, qHTS assay (AID 1346985); further: nearly all actives have a fitted effect of over 40% in size
In short: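 DPX-2 cells (HepG2 co-transfected with a PXR response element and a CYP3A4-promoter luciferase construct) were seeded at 2,000 per well, rested 5 hr at 37C, then exposed to DMSO-dissolved compounds for 24 hr. Activation was read as luciferase luminescence.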

[19] = target: Cytochrome P450 2D6 (Homo sapiens) (UniProt P10635); test: Cytochrome P450 Family 2 Subfamily D Member 6 (CYP2D6) small molecule antagonists: luciferase reporter qHTS assay (AID 1671196); further: nearly all actives have a fitted effect of over 50% in size; further: potency means the concentration at half of the fitted maximal effect
In short: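 Luminogenic proluciferin substrate, CYP2D6 enzyme; 10 min RT preincubation with compound, NADPH regeneration system added, 1 h RT. Stop/detection reagent, 20 min RT, luminescence read (RLU). Signal proportional to CYP activity.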

Acetylcholinesterase (Homo sapiens), sequence (P22303 whole entry, looked up): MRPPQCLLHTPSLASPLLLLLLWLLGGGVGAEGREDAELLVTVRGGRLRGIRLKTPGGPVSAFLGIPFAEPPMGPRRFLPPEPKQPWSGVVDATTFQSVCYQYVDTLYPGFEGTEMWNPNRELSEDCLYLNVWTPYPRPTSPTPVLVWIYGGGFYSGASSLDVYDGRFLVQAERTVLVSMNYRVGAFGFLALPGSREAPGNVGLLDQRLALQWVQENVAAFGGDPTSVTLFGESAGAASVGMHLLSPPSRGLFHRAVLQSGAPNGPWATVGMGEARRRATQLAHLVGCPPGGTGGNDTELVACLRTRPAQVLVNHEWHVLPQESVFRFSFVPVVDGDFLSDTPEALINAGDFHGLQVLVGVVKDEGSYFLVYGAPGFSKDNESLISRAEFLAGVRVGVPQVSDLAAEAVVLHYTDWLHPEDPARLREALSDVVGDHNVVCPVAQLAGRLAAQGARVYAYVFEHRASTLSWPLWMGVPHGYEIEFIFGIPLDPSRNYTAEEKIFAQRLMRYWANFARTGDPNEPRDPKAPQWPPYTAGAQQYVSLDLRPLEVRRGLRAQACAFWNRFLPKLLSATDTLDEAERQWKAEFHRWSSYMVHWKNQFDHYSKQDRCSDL
Voltage-gated inwardly rectifying potassium channel KCNH2 (Homo sapiens), sequence (Q12809 whole entry, looked up): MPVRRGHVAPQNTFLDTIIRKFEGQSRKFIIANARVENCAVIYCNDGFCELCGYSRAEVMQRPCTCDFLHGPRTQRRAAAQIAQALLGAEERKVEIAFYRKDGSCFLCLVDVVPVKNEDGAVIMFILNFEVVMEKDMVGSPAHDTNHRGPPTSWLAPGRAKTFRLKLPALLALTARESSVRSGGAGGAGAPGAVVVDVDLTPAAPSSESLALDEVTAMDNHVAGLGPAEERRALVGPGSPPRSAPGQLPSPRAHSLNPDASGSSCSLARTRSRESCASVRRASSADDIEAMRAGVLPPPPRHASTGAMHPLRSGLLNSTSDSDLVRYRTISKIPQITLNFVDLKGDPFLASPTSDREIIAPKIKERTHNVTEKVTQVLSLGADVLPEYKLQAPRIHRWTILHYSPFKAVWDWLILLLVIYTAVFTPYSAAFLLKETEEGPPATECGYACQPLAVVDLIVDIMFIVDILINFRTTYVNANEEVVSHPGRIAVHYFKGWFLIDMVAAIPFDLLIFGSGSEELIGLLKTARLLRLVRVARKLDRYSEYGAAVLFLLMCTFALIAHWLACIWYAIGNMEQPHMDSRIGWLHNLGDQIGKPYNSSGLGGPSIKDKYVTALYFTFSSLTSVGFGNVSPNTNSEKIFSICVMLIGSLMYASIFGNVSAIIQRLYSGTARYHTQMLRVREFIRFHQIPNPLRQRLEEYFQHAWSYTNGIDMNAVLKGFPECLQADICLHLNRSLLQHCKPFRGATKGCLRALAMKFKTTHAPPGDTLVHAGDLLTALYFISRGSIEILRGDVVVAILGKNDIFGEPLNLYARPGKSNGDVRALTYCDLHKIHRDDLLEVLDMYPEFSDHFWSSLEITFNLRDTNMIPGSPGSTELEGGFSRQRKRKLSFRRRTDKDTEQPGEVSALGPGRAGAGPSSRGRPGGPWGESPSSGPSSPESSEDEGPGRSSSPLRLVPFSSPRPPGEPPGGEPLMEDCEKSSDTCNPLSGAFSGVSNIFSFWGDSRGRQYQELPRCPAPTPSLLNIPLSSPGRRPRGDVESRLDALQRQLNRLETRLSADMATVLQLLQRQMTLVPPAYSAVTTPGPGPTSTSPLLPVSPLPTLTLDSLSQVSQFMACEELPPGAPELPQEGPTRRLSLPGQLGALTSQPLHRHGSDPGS
Cytochrome P450 2D6 (Homo sapiens), sequence (P10635 whole entry, looked up): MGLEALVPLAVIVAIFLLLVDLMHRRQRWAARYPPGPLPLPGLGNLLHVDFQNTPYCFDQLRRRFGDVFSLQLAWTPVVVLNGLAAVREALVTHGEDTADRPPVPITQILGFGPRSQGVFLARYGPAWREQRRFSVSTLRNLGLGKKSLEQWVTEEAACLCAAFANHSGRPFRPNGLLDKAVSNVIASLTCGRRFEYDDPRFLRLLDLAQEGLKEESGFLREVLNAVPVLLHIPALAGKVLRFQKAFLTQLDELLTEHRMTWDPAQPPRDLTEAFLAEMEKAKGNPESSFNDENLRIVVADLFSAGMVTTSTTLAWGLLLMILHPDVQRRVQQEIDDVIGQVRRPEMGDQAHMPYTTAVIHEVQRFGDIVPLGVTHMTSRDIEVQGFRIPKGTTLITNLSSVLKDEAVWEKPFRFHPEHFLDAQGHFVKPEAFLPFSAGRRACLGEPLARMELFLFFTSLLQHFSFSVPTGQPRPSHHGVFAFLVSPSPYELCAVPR
Cytochrome P450 1A2 (Homo sapiens), sequence (P05177 whole entry, looked up): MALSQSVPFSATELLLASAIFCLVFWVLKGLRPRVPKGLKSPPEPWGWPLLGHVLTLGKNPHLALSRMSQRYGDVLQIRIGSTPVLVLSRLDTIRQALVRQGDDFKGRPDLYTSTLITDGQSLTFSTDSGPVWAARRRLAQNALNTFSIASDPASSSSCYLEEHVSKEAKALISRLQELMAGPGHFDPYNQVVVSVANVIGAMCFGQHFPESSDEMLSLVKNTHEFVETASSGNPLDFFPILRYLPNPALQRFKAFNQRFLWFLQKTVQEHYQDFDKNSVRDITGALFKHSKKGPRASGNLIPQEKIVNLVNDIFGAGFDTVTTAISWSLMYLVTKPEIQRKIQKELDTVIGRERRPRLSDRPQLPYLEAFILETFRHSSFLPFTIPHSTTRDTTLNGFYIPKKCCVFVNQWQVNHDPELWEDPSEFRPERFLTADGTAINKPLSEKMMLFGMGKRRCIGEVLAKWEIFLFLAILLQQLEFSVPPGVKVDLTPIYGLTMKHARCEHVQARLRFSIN
Cytochrome P450 3A4 (Homo sapiens), sequence (P08684 whole entry, looked up): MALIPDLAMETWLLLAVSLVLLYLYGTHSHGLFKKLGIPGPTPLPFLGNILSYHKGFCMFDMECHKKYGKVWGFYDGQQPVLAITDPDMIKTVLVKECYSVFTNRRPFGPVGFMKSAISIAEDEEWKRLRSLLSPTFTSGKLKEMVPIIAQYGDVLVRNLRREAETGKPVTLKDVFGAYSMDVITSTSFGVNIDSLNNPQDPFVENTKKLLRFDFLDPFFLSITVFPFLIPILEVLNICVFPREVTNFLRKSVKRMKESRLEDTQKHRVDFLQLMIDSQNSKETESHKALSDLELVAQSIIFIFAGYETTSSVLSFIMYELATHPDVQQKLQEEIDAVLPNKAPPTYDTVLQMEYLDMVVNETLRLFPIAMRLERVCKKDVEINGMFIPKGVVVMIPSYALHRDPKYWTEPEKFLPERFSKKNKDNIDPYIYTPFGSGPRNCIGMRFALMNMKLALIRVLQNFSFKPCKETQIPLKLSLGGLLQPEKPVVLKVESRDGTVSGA
Cytochrome P450 2C9 (Homo sapiens), sequence (P11712 whole entry, looked up): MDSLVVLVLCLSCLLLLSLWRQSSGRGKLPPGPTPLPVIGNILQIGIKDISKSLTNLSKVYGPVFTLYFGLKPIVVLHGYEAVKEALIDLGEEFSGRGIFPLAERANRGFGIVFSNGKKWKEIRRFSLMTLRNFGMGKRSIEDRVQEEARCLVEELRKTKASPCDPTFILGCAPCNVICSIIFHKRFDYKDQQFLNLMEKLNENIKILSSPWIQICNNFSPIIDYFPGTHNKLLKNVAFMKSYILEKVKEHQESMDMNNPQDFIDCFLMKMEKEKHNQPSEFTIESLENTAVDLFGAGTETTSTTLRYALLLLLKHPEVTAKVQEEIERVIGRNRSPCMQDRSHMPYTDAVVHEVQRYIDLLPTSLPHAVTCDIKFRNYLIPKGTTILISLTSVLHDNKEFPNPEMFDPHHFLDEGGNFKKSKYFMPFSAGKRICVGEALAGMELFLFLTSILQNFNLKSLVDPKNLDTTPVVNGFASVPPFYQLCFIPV
Nuclear receptor subfamily 1 group I member 2 (Homo sapiens), sequence (O75469 whole entry, looked up): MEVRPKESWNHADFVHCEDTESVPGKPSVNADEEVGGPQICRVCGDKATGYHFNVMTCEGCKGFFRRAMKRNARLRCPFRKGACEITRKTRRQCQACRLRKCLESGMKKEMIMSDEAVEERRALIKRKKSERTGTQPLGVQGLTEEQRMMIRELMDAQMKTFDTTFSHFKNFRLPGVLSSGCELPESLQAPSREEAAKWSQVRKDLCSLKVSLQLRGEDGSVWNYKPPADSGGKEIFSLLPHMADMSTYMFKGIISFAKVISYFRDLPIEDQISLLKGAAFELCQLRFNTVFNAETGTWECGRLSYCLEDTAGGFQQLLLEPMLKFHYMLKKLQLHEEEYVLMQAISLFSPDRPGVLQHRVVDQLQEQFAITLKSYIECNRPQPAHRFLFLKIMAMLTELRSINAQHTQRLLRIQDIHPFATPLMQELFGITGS
Cytochrome P450 2C19 (Homo sapiens), sequence (P33261 whole entry, looked up): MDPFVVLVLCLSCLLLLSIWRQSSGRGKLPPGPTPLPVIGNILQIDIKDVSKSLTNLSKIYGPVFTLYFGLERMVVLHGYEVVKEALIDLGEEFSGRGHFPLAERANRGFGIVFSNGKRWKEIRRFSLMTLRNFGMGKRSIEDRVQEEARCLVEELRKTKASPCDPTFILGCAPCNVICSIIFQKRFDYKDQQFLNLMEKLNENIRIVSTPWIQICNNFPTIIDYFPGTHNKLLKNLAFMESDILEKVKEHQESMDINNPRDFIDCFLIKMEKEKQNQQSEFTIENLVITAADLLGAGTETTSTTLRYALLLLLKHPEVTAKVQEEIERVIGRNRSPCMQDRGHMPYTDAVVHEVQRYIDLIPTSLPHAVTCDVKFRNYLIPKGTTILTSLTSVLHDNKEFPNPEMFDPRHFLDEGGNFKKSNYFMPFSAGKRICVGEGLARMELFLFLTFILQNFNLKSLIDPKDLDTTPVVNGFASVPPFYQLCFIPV

In the case of `C=CCOC(=O)c1ccccc1N`, the Potency [1] is reported as “inactive”, the Potency [2] is reported as “inactive” and the Potency [3] is reported as “inactive”. For the same molecule, the Potency [4] was “inactive”, the Potency [5] was “inactive” and the Potency [6] was “inactive”. For the same molecule, the Potency [7] was “inactive”, the Potency [8] was “inactive” and the Potency [9] was “inactive”. For the same molecule, the Potency [10] was “inactive”, the Potency [11] was 25.4 µM (active) and the Potency [12] was 35.8 µM (active). For the same molecule, the Potency [13] was 7.15 µM (active), the Potency [14] was “inactive” and the Potency [15] was 40.2 µM (active).

With `COc1c2c(cc3c1OCO3)CCN(C)C2` the Potency [1] was “inactive”, the Potency [2] was “inactive” and the Potency [3] was “inactive”. For the same molecule, the Potency [4] was “inactive”, the Potency [5] was “inactive” and the Potency [6] was “inactive”. For the same molecule, the max activation [16] was -1.49%, the Potency [17] was “inactive” and the Potency [18] was “inactive”. For the same molecule, the Potency [7] was “inactive”, the Potency [8] was “inactive” and the Potency [10] was “inactive”. The Potency [19] was 4.36 µM (active), the Potency [11] was “inactive” and the Potency [12] was “inactive”. The Potency [14] was “inactive” and the Potency [15] was “inactive”.

In the case of `CC(C)C(Br)C(=O)NC(N)=O` (stereo unspecified), the Potency [1] is reported as “inactive”, the Potency [2] is reported as “inactive” and the Potency [3] is reported as “inactive”. For the same molecule, the Potency [4] was “inactive”, the Potency [5] was “inactive” and the Potency [6] was “inactive”. For the same molecule, the max activation [16] was -0.856%, the Potency [17] was “inactive” and the Potency [18] was “inactive”. The Potency [7] was “inactive”, the Potency [9] was “inactive” and the Potency [10] was “inactive”. The Potency [19] was “inactive”, the Potency [12] was “inactive” and the Potency [13] was “inactive”. The Potency [14] was “inactive” and the Potency [15] was “inactive”.

For `CCCCN(CCCC)C(=S)S`, the Potency [1] was “inactive”, the Potency [2] was “inactive” and the Potency [3] was “inactive”. For the same molecule, the Potency [4] was “inactive”, the Potency [5] was “inactive” and the Potency [6] was 24.3 µM (active). The Potency [7] was “inactive”, the Potency [8] was “inactive” and the Potency [9] was “inactive”. For the same molecule, the Potency [10] was “inactive”, the Potency [19] was 1.59 µM (active) and the Potency [11] was “inactive”.

With `O=[N+]([O-])c1ccc(CCl)cc1` the Potency [1] was “inactive”, the Potency [2] was “inactive” and the Potency [3] was “inactive”. For the same molecule, the Potency [4] was “inactive”, the Potency [5] was “inactive” and the Potency [6] was “inactive”. The Potency [7] was “inactive”, the Potency [8] was “inactive” and the Potency [9] was “inactive”. For the same molecule, the Potency [10] was “inactive”, the Potency [19] was “inactive” and the Potency [11] was “inactive”. The Potency [12] was “inactive”, the Potency [14] was “inactive” and the Potency [15] was “inactive”.

With `COCCC#N` the Potency [1] was “inactive”, the Potency [2] was “inactive” and the Potency [3] was “inactive”. The Potency [4] was “inactive”, the Potency [5] was “inactive” and the Potency [6] was “inactive”. The Potency [7] was “inactive”, the Potency [8] was “inactive” and the Potency [9] was “inactive”. The Potency [10] was “inactive”, the Potency [19] was “inactive” and the Potency [11] was “inactive”. For the same molecule, the Potency [13] was “inactive”, the Potency [14] was “inactive” and the Potency [15] was “inactive”.

In the case of `O=[N+]([O-])c1ccc(Cl)c(Cl)c1Cl`, the Potency [1] is reported as “inactive”, the Potency [2] is reported as “inactive” and the Potency [3] is reported as “inactive”. For the same molecule, the Potency [4] was “inactive”, the Potency [5] was “inactive” and the Potency [6] was “inactive”. For the same molecule, the Potency [7] was “inactive”, the Potency [8] was “inactive” and the Potency [9] was “inactive”. For the same molecule, the Potency [10] was “inactive”, the Potency [11] was 55.6 µM (active) and the Potency [12] was “inactive”. For the same molecule, the Potency [13] was 8.8 µM (active), the Potency [14] was “inactive” and the Potency [15] was “inactive”.
